Reference: PubChem BioAssay (NCATS)
Inconclusive results are not listed. Activity calls are given as the source filed them. The call rests on the fitted dose curve; in most records, active means well fitted inhibition curve with a large enough effect; inconclusive means small, poorly fitted or top-dose-only effect; inactive means flat fitted curve, though single readings scatter.

What was measured:
[1] = Drug repurposing screens with cells derived from glioblastoma tumor samples (AID 1345199); conditions: GBM patient neurospheres viability, ATP luminescence, 48 h; further: nearly all actives have a fitted effect of over 40% in size
Method in brief: (§1)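 Four patient lines of CD133+ GBM neurospheres were screened at several concentrations; hits were retested in those lines plus three slower-growing GBM lines, using 48-hour treatment and ATP-based viability.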

astro = control astrocytes; experiment: as above; conditions: viability, ATP luminescence, 48 h; series mostly up to 45.9 µM
Method in brief: as §1

[2] = at 45.9 µM (top of the series), tumour line B
[3] = at 45.9 µM (top of the series), tumour line D
[4] = at 46 µM (top of the series), tumour line A
[5] = at 46.1 µM (top of the series), tumour line C
On the % scale 0 is the no-effect control and ±100 the full control effect.

CC(O)CO (stereo not given)
inactive: activity, negative = cell killing [1, 2] 0.179% | activity, negative = cell killing [1, 3] 10.5% | activity, negative = cell killing [1, 4] -19.9% | activity, negative = cell killing [1, 5] -8.89% | Potency (astro)

CC[N+](C)(C)Cc1ccccc1Br
inactive: activity, negative = cell killing ([1]; at 20 µM (top of the series), tumour line C) -2.45% | activity, negative = cell killing ([1]; at 21.2 µM (top of the series), tumour line B) 0.866% | activity, negative = cell killing ([1]; at 21.2 µM (top of the series), tumour line D) -1.19% | activity, negative = cell killing ([1]; at 21.3 µM (top of the series), tumour line A) -11% | Potency (astro)

O=S(=O)(O)O
inactive: activity, negative = cell killing [1, 2] 3.03% | activity, negative = cell killing [1, 3] -20.1% | activity, negative = cell killing [1, 4] -0.209% | activity, negative = cell killing [1, 5] -1.26% | Potency (astro)

CCCCC(=O)N(Cc1ccc(-c2ccccc2-c2nn[nH]n2)cc1)[C@@H](C(=O)O)C(C)C
inactive: activity, negative = cell killing [1, 2] 2.85% | activity, negative = cell killing [1, 3] -14.3% | activity, negative = cell killing [1, 4] -22.5% | activity, negative = cell killing [1, 5] 9.38% | Potency (astro)
